Screening results from PubChem BioAssay.
Peg3 promoter – Peg3 promoter activity inhibition | HeLa PEG-Prom luciferase reporter, luminescence, overnight | inhibition, % at 20 µM | hit rate 1.7% among 360,000;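 active means inhibition of at least 50% at 20 µM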
KKLEB cytotox – reduces viability of KKLEB cystic fibrosis airway cells. KKLEB CF airway cells viability, ATPlite luminescence, overnight; hits give low values; cells stimulated with P. aeruginosa culture filtrate. hit rate 0.36% among 360,000. activity change (cytotoxicity), % at 5 µM;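 active means corrected activity change at or below -50% at 5 µM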
LGR2 antag – Drosophila LGR2 receptor signaling inhibition. HEK293 LGR2, CRE-luciferase, bursicon-stimulated, 4 h. inhibition, % at 9.99 µM. hit rate 0.35% among 380,000. AID 720647;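 active means drop in luminescence signal, shown as inhibition above about 50% in the replicate tests, limit read from the data, passing the limit was not always enough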;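 further: agonist challenge used bursicon conditioned medium at about half maximal strength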
CF NFkB inh – blocks PAF-induced NF-kB reporter in cystic fibrosis cells. inhibition, % at 5 µM. AID 588850. hit rate 0.86% among 360,000. KKLEB NF-kB-GFP reporter, GFP fluorescence overnight;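 active means at least 50% inhibition at 5 µM, scaled per plate between neutral and stimulator controls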;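 further: PAF is a Pseudomonas aeruginosa culture filtrate used as stimulus; plate controls were PAF-stimulated DMSO wells for no effect and unstimulated DMSO wells for full effect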
Mdm2 MdmX PPI – human Mdm2/MdmX binding inhibition; O15151+Q00987; SaOS-2 split-luciferase Mdm2/MdmX complementation, luminescence; inhibition, % at 8 µM; hit rate 3% among 330,000; AID 485346;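 active means inhibition of at least 50% at 8 µM in the primary screen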
HSP90 refold inh – HSP90 refolding inhibition in rabbit reticulocyte lysate; luciferase refolding luminescence, 3 h; AID 1789; hit rate 0.91% among 290,000; inhibition, % at 5.6 µM;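 active means inhibition above the screen-wide mean plus 3 SD, computed separately per campaign, cut at about 16% in these data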;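 further: 0% = DMSO wells and 100% = 60 µM geldanamycin wells; inhibitors lower the luminescence because luciferase stays unfolded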
CF NFkB conf – CF NF-kB inhibition confirmation, single concentration. inhibition, % at 5 µM. shares compounds with CF NFkB inh. hit rate 64% among 1,300. KKLEB CF airway cells, PAF-induced NF-kB-GFP fluorescence, overnight. AID 602472; in the data active means inhibition above about 40%;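 further: stimulus PAF is a Pseudomonas aeruginosa filtrate and not platelet activating factor; plate controls were DMSO wells with stimulus for no effect and unstimulated DMSO wells for full effect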
Starred values were filed as active, the others as inactive. This is a sample that favours compounds with a hit; in the whole collection about 3.6% have one here.

Results for COc1ccc(C(=O)N[C@H](C(=O)Nc2nc3ccccc3[nH]2)C(C)C)cc1 ?
Peg3 promoter: -183.4; KKLEB cytotox: -19.1; LGR2 antag: -27.6; CF NFkB inh: 54.8*; Mdm2 MdmX PPI: 18.9; HSP90 refold inh: 5.5; CF NFkB conf: 77.7*

Results for Cc1cc2c(c(=O)n1Cc1cccnc1)C(Cc1ccccc1)C(C#N)=C(N)O2 (stereo unspecified) ?
Peg3 promoter: 7.7; KKLEB cytotox: -12.7; CF NFkB inh: 58.0*; Mdm2 MdmX PPI: -4.9; HSP90 refold inh: -1.7; CF NFkB conf: -35.2

How did CCCNC(=O)C[C@H]1CC[C@@H]2[C@@H](COc3ccc(NC(=O)Cc4ccccc4)cc3C(=O)N2C)O1 do in these assays?
LGR2 antag: -5.0

How did CC(NC(=O)c1ccc(CS(C)(=O)=O)cc1)c1ccc(-n2ccnc2)cc1 (stereo unspecified) do in these assays?
Peg3 promoter: 9.4; KKLEB cytotox: 10.7; LGR2 antag: -1.8; CF NFkB inh: -37.7; Mdm2 MdmX PPI: -9.9; HSP90 refold inh: 1.7

What do the screens show for `Cc1ccc2occ(/C=N/NC(=O)c3ccc(O)cc3)c(=O)c2c1`?
Peg3 promoter: -5.6; KKLEB cytotox: -23.8; LGR2 antag: 24.5; CF NFkB inh: 65.6*; Mdm2 MdmX PPI: 49.3; HSP90 refold inh: -1.4; CF NFkB conf: 28.5

Results for CC(C)C(=O)Nc1cccc(-c2nc3ncccc3o2)c1 ?
Peg3 promoter: -40.3; KKLEB cytotox: 9.1; LGR2 antag: -15.0; CF NFkB inh: -17.7; Mdm2 MdmX PPI: 19.7; HSP90 refold inh: -0.1

What do the screens show for `Clc1cccc(Cc2c(-c3ccco3)nc3ccc(Cl)cn23)c1`?
Peg3 promoter: -11.0; KKLEB cytotox: -14.0; LGR2 antag: 8.2; CF NFkB inh: 69.5*; CF NFkB conf: -50.0

How did CCC(CO)Oc1cc(NCc2cc(C)cc(C)c2)c2ncn(C(C)C)c2c1 (stereo unspecified) do in these assays?
Peg3 promoter: -20.0; KKLEB cytotox: -3.5; LGR2 antag: 16.0; CF NFkB inh: 67.3*; Mdm2 MdmX PPI: 20.5; CF NFkB conf: 23.7

What do the screens show for `O=C(c1cncc(Br)c1)N1CCc2ccccc2C1`?
Peg3 promoter: -4.9; KKLEB cytotox: -3.3; CF NFkB inh: 51.4*; Mdm2 MdmX PPI: 45.0; HSP90 refold inh: -2.4; CF NFkB conf: 55.6*

Results for O=C(Nc1ccc(F)cc1)N1C[C@@H]2[C@H](c3ccccc31)[C@@H](CO)N2C(=O)c1ccccc1 ?
LGR2 antag: -20.2

What do the screens show for `CS(=O)(=O)Nc1ccccc1C(=O)OCC(=O)NCc1cccs1`?
Peg3 promoter: 1.6; KKLEB cytotox: -14.3; LGR2 antag: 3.8; CF NFkB inh: 50.7*; Mdm2 MdmX PPI: -4.5; CF NFkB conf: 6.7

How did C=C1C[C@H]2[C@@H]3C=C(C)C4=CC(=O)CC[C@]4(C)[C@H]3CC[C@]2(C)[C@@]1(OC(C)=O)C(C)=O do in these assays?
Peg3 promoter: -3.7; KKLEB cytotox: 3.5; LGR2 antag: -4.2; CF NFkB inh: 67.7*; Mdm2 MdmX PPI: 4.8; CF NFkB conf: -32.9

How did CCNc1ccc2noc3c2c1C(=O)c1ccccc1-3 do in these assays?
Peg3 promoter: -75.1; KKLEB cytotox: -2.2; LGR2 antag: -29.7; CF NFkB inh: -57.2; Mdm2 MdmX PPI: 36.9; HSP90 refold inh: 0.3

How did CCCC(=O)Nc1ccc2c(c1)C(=O)N(C)[C@@H]1CC[C@@H](CC(=O)NCC3CCCCC3)O[C@@H]1CO2 do in these assays?
LGR2 antag: -6.6

How did CCCc1nnc(NC(=O)c2nc(S(=O)(=O)Cc3ccc(C)cc3)ncc2Cl)s1 do in these assays?
Peg3 promoter: 102.8*; KKLEB cytotox: -32.9; LGR2 antag: -14.7; CF NFkB inh: 90.5*; Mdm2 MdmX PPI: 35.1; HSP90 refold inh: 4.7; CF NFkB conf: 91.2*

Results for COc1ccc(Nc2nc(CN3CCOCC3)nc3sc4c(c23)CCC(C)C4)cc1OC (stereo unspecified) ?
Mdm2 MdmX PPI: 17.2; HSP90 refold inh: -3.2

Results for O=C(CN1C(=O)S/C(=C/C=C/c2ccccc2)C1=O)Nc1ccc(C(=O)O)cc1 ?
Peg3 promoter: -27.1; KKLEB cytotox: 7.1; LGR2 antag: 2.5; CF NFkB inh: -10.4; Mdm2 MdmX PPI: -10.4; HSP90 refold inh: -6.7
